# Values without a mark were called inactive. No rule for the calls is given here.
# Target: Pantothenate synthetase (Mycobacterium tuberculosis (strain ATCC 25618 / H37Rv)) (UniProt P9WIL5)
# Assay: Recombinant Mtb pantothenate synthetase (PanC) inhibitors, coupled enzyme, confirmatory (AID 375);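 also: 0% = full reaction with vehicle and 100% = no enzyme background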
# Conditions: coupled enzyme assay; at 10 µM, active compounds read high
# Chain of Pantothenate synthetase (Mycobacterium tuberculosis (strain ATCC 25618 / H37Rv)) (P9WIL5 whole entry, looked up): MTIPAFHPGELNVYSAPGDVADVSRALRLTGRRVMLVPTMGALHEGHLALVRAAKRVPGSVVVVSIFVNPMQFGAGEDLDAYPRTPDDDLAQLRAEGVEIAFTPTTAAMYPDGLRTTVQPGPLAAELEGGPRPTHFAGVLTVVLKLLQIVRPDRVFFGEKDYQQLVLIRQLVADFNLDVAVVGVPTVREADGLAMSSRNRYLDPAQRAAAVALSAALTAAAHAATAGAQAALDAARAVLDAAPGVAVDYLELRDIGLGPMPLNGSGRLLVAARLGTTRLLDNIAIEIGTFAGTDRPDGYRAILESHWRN
row,SMILES,inhibition
1,CC(=O)c1ccc(OCC(O)CN2CCN(Cc3ccc4c(c3)OCO4)CC2)cc1 (centres undefined),3%
2,CN1CCN(C2=C(Cl)C(=O)N(c3cccc(Cl)c3)C2=O)CC1,3%
3,N[C@@H](Cc1ccc(O)c(I)c1)C(=O)O,6%
4,CCOC(=O)c1cc(C)sc1N1C(=O)C2C3C=CC(C3)C2C1=O (centres undefined),0%
5,CC(C)N(Cc1nc(-c2ccccc2)no1)C(=O)CCCN1C(=O)c2ccccc2C1=O,9%
6,O=C(CN(CC1CCCO1)S(=O)(=O)c1ccc(S(=O)(=O)NC2CC2)cc1)Nc1ccccc1 (centres undefined),0%
7,CN(c1ccc(OCc2nnc(-c3ccccc3)o2)cc1)S(=O)(=O)c1ccccc1,0%
8,CC(CC(=O)NCc1ccccc1)C1CCCO1 (centres undefined),0%
9,CCN1CCc2c(C#N)c(N3CCCCC3)nc(NCc3ccccc3)c2C1,0%
10,Cc1nc2cc(NC(=O)N3c4ccccc4CC3C)ccc2o1 (centres undefined),0%
11,COc1ccc(NC(=O)CCNC(=O)Cn2ccc3ccccc3c2=O)c(OC)c1,0%
12,NC(N)=NS(=O)(=O)c1ccc(N)cc1,0%
13,CN/C=C1\C(=O)C(C)(C)Oc2ccc3ccc(=O)oc3c21,9%
14,Cc1ccccc1-n1c(=O)cc(N2CCN(C(=O)c3ccco3)CC2)[nH]c1=O,0%
15,c1ccc(-c2noc(-c3cccnc3)n2)nc1,0%
16,Cc1cc(C)nc(SC2=CS(=O)(=O)c3ccccc32)n1,0%
17,CCCNc1nc2c(c(=O)n(C)c(=O)n2C)n1Cc1cccc(C)c1,0%
18,CCN(CC)CCN1C(=O)C(=O)/C(=C(/O)c2ccc(OC(C)C)cc2)C1c1ccncc1 (centres undefined),5%
19,Cc1onc(-c2c(Cl)cccc2Cl)c1C(=O)NCC1CCCO1 (centres undefined),0%
20,Cn1c(SCc2nnc3n2CCCCC3)nc2ccccc21,0%

row,SMILES,inhibition
1,C[C@]12CC[C@H]3[C@@H](CCC4=CC(=O)CC[C@@]43C)[C@@H]1CC[C@@H]2C(=O)CO,0%
2,Cc1ccc(Cn2nnc3c(=O)[nH]c(C4CCN(S(=O)(=O)c5ccc(F)cc5)CC4)nc32)cc1,3%
3,CCN(CC)Cc1nc2c(c(=O)[nH]1)C1(CCCCC1)Cc1ccccc1-2,3%
4,CCCc1cc(=O)[nH]c(SCc2ccccc2)n1,0%
5,Cc1cc(-c2ccc(F)cc2)nc2cc(C(N)=O)nn12,0%
6,Cc1ccc(SC(C)c2nc(-c3ccccc3)no2)cc1 (centres undefined),0%
7,CCn1cc(S(=O)(=O)CC(=O)Nc2ccc(OC)cc2)c2ccccc21,1%
8,CCOC(=O)N1CCN(C(=O)c2cnn(-c3ccccc3)c2NC(=O)c2ccccc2F)CC1,0%
9,CCOC(=O)c1c(COC(=O)c2ccco2)nc2ccccc2[n+]1[O-],0%
10,CCOC(=O)CSC1=C(C#N)C(c2ccc(Cl)cc2)C(C(=O)OC)C(=O)N1 (centres undefined),0%
11,CCOC(=O)c1sc(NS(=O)(=O)c2ccc(NC(C)=O)cc2)nc1C,0%
12,CCNS(=O)(=O)c1c(C)cc(N2CCCC2=O)cc1C,6%
13,Cc1cc(=O)n(C)c(=O)n1CCCNc1ccccc1,2%
14,Cc1cccc(CN2CCN(C(c3ccccc3)c3ccc(Cl)cc3)CC2)c1 (centres undefined),11%
15,Cc1ccc(Cn2c(=N)c(C(=O)NCc3ccco3)cc3c(=O)n4ccccc4nc32)cc1,1%
16,CCOC(=O)C1=C(O)CCn2c1nc1ccccc12,2%
17,CCn1cnc2sc(C(=O)Nc3ccc4c(c3)OCO4)c(C)c2c1=O,4%
18,CCOC(=O)N1CCC(NC(=O)C2CCCN(C(=O)c3cc4sccc4n3C)C2)CC1 (centres undefined),0%
19,CCN1C(=O)NC(c2cc(Br)ccc2OC)C(C(=O)OC)=C1C (centres undefined),0%
